The values that follow come from PubChem BioAssay.

Assay [1] deals with PRMT1 (protein arginine N-methyltransferase 1). Nature of the assay: small molecules binding arginine methyltransferase PRMT1 – biochemical, small-molecule microarray, 635 nm fluorescence, primary screen (AID 1088).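 Further: binding of Prmt1 protein to compounds spotted on small-molecule microarray slides.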 Conditions: higher = more signal.
The nature of assay [2]: growth effects on S. cerevisiae YJM789 – YJM789 clinical isolate, OD600, 24 h, basal, primary screen (AID 1089).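 Further: growth of clinical yeast isolate S. cerevisiae YJM 789 seeded 1000 cells per well; test concentration not given here.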 The conditions noted are these: higher = more signal, called active from +8 up or from −8 down.
The nature of assay [3]: S. pombe growth modifiers, basal conditions – strain 972, OD600, 24 h, no modulator, primary screen (AID 1090).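 Further: basal condition with compound alone and no growth modifier present; test concentration not given here.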 The conditions noted are these: S. pombe 972 growth, higher = more signal, called active from +8 up or from −8 down.
A short description of assay [4]: budding yeast growth modifiers under rapamycin – strain BY4716, OD600, 96 h, primary screen (AID 1091). Further: test concentration not given here. The conditions noted are these: S. cerevisiae BY4716 + rapamycin, higher = more signal, called active from +8 up or from −8 down.
Assay [5] deals with Torsin-1A-interacting protein 2 (Homo sapiens) (UniProt Q8NFQ8). Nature of the assay: small molecules binding lysate-expressed LULL1 – cell lysate, human LULL1 lysate, 635/667 nm fluorescence, primary screen (AID 1092).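 Further: probe is lysate of COS7 cells overexpressing human LULL1; score merges per-feature 667 nm fluorescence with signal-to-noise.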 The conditions noted are these: small-molecule microarray, hLULL1 lysate binding, 635 nm fluorescence; higher = more signal.
Sequence of Torsin-1A-interacting protein 2 (Homo sapiens) (Q8NFQ8 whole entry, looked up): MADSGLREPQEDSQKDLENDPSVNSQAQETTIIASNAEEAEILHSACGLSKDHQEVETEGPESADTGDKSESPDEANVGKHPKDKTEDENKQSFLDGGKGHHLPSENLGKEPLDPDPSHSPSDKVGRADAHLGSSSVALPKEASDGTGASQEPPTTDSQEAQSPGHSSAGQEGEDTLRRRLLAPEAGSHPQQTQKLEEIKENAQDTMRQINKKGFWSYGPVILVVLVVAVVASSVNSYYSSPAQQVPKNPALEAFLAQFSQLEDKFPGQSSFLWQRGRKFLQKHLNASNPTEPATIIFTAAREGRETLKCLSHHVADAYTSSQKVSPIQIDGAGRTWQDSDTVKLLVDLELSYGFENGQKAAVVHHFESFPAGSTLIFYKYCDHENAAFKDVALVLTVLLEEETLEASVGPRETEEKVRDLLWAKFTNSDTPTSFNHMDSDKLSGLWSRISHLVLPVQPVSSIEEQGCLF
The nature of assay [6]: optical density change of DRC41 E. coli – strain DRC41, OD650, 24 h, E. coli filamentation project, primary screen (AID 1093).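 Further: MC1000 strain lacking acrAB efflux and sulA so SOS filamentation is blocked; test concentration not given here.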 Conditions: E. coli DRC41 growth, higher = more signal, called active from +8 up or from −8 down.
A short description of assay [7]: probe aLefty2 binding to arrayed compounds – biochemical, biotinylated probe, 635/667 nm fluorescence, primary screen (AID 1094).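 Further: score merges spot fluorescence near 667 nm with spot signal-to-noise ratio.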 Conditions: small-molecule microarray, higher = more signal.
For assay [8], the system named is Noggin (protein binding on small-molecule microarray). Briefly: small molecules binding Noggin protein – biochemical, 635/667 nm fluorescence, primary screen (AID 1095).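 Further: score merges 667 nm feature fluorescence with signal to noise over triplicate slides.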 The conditions noted are these: 635 nm fluorescence, higher = more signal.
The target of assay [9] is Neurogenic locus notch homolog protein 3 (Homo sapiens) (UniProt Q9UM47). Nature of the assay: small molecules binding NOTCH3 protein – biochemical, 635/667 nm fluorescence, primary screen (AID 1096). Conditions: small-molecule microarray, 635 nm fluorescence, higher = more signal.
Sequence of Neurogenic locus notch homolog protein 3 (Homo sapiens) (Q9UM47 whole entry, looked up): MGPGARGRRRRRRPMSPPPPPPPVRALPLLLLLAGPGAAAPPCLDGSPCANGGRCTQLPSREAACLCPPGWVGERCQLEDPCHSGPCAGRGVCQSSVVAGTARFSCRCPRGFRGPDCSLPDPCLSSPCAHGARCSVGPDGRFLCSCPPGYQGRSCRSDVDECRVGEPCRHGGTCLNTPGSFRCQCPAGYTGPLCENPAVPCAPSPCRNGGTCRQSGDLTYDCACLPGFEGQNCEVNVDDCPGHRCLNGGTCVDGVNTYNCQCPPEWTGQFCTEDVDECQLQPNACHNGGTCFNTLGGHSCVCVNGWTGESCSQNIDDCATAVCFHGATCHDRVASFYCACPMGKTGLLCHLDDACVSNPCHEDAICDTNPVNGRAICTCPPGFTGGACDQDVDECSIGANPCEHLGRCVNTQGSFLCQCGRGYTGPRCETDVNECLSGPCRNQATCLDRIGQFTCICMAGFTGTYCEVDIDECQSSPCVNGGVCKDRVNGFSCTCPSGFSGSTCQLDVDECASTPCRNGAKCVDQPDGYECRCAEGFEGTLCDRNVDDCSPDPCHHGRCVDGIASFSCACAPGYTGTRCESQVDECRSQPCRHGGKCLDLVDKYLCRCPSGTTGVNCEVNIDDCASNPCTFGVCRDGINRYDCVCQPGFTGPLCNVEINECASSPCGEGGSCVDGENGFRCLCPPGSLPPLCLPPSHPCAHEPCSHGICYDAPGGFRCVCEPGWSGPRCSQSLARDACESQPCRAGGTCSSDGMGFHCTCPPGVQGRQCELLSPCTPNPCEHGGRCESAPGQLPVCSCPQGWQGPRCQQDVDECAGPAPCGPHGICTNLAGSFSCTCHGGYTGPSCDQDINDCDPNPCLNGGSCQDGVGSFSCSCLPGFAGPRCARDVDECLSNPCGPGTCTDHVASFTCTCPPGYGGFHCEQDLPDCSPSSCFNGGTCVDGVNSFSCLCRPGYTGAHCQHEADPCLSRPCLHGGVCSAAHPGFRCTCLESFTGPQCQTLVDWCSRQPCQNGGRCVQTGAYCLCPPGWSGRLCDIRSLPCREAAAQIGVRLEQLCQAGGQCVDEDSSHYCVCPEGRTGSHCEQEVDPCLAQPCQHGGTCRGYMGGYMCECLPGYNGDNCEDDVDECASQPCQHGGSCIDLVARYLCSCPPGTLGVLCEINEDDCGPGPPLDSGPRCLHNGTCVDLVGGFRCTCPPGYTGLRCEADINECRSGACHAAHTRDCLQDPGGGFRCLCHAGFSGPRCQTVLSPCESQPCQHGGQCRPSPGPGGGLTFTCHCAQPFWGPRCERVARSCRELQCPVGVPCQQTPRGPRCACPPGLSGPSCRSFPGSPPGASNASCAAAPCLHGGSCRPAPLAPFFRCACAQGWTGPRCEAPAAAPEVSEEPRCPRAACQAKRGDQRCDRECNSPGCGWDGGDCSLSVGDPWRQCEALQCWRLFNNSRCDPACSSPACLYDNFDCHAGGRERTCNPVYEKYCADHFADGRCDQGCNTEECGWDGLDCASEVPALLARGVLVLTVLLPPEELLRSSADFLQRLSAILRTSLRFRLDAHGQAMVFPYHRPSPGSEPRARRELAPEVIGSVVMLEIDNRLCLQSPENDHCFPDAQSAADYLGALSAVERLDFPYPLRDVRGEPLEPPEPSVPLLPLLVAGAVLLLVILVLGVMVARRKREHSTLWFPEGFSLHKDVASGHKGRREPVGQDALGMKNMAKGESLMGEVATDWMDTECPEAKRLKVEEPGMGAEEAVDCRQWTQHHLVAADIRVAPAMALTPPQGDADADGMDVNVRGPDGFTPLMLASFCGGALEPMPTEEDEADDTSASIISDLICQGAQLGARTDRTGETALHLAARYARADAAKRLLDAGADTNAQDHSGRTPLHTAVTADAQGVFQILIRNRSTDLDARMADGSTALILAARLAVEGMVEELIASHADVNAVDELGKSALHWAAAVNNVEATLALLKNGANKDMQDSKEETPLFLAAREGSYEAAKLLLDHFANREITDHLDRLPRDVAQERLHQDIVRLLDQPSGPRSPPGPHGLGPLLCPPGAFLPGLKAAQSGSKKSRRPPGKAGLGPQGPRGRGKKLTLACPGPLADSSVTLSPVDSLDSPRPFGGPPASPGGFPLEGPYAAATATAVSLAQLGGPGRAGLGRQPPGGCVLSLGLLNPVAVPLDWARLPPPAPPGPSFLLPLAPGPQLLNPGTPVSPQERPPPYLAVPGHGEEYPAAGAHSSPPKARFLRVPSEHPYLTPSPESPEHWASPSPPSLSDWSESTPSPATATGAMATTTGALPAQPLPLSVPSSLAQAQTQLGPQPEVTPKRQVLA
A short description of assay [10]: probe aEGFR binding to arrayed compounds – biochemical, biotinylated probe, 635/667 nm fluorescence, primary screen (AID 1097).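 Further: probe is a biotinylated anti-EGFR antibody binding compounds printed on slides; score combines fluorescence near 667 nm and signal to noise of each spot.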 The conditions noted are these: small-molecule microarray, higher = more signal.
Assay [11] relates to Plasmodium falciparum Sir2 (PF13_0152, Sir2A). Briefly: Plasmodium falciparum Sir2A binding compounds – biochemical, small-molecule microarray, 635 nm fluorescence, primary screen (AID 1098).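 Further: score merges spot fluorescence intensity with its signal-to-noise ratio.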 Conditions: fluorescence 635 nm, higher = more signal.
Assay [12] can be described thus: probe aDKK1 binding to arrayed compounds – biochemical, biotinylated probe, 635/667 nm fluorescence, primary screen (AID 1099).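 Further: score merges 667nm spot fluorescence with signal to noise across triplicate slides; reference of the scale not given here.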 The conditions noted are these: small-molecule microarray, higher = more signal.
Assay [13] is described as follows: probe aCHRDL2 binding to arrayed compounds – biochemical, biotinylated probe, 635/667 nm fluorescence, primary screen (AID 1100). Conditions: small-molecule microarray, higher = more signal.
A short description of assay [14]: change in splice reporter luminescence, either direction, cell-based, HEK293, spliceosome inhibition project, primary screen (AID 1101).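 Further: HEK293 cells carrying a splicing-competent luciferase reporter gene; test concentration not given here.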 The conditions noted are these: HEK293 splicing luciferase reporter, 24 h, higher = more signal, called active from +8 up or from −8 down.
Assay [15] concerns the target Fibroblast growth factor 10 (Homo sapiens) (UniProt O15520). Nature of the assay: compounds binding fibroblast growth factor 10 – biochemical, small-molecule microarray, 635 nm fluorescence, primary screen (AID 1102). The conditions noted are these: FGF10 binding, fluorescence 635 nm, higher = more signal.
The subject of assay [16] is glycogen synthase kinase-3 (GSK3A per assay name; protocol says GSK3B). Nature of the assay: compounds binding glycogen synthase kinase-3 – biochemical, small-molecule microarray, 635 nm fluorescence, GSK3A, primary screen (AID 1103). Further: the record names both GSK3A and GSK3B. The conditions noted are these: fluorescence 635 nm, higher = more signal.
The target in assay [17] is Epidermal growth factor receptor (Homo sapiens) (UniProt P00533). Briefly: compounds binding epidermal growth factor receptor – biochemical, small-molecule microarray, 635 nm fluorescence, primary screen (AID 1104).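 Further: score merges 667 nm emission intensity with spot signal to noise over triplicate slides.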 The conditions noted are these: EGFR binding, higher = more signal.
Sequence of Epidermal growth factor receptor (Homo sapiens) (P00533 whole entry, looked up): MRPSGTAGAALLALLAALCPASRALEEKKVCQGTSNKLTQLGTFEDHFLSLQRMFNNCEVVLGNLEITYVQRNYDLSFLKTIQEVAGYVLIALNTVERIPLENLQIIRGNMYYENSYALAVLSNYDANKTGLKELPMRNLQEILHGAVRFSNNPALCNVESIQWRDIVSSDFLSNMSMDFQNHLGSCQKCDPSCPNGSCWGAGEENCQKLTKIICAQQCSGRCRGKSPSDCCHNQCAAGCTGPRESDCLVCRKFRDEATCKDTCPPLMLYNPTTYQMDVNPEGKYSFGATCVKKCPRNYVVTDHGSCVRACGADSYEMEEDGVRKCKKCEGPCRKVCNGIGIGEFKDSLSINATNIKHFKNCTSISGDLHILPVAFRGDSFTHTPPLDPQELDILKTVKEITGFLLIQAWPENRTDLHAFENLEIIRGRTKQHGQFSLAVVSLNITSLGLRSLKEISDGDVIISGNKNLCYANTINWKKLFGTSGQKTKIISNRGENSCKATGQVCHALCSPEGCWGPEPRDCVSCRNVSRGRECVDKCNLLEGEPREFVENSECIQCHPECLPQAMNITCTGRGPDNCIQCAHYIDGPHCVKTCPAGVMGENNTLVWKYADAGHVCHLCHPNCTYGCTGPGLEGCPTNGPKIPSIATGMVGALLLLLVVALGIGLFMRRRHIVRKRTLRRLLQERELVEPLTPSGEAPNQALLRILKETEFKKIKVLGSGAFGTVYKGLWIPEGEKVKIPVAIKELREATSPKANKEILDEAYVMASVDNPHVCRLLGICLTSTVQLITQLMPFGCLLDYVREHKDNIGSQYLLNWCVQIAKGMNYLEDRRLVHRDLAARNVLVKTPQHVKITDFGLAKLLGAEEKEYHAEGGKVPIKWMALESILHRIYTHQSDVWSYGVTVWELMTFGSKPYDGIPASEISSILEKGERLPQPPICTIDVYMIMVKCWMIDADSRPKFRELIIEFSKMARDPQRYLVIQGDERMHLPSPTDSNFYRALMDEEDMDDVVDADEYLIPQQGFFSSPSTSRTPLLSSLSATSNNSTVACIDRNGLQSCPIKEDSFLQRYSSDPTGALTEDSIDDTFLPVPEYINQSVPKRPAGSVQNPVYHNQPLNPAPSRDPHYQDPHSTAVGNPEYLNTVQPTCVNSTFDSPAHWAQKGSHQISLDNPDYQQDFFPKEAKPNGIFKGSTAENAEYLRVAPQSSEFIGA
Assay [18] addresses Follistatin-related protein 3 (Homo sapiens) (UniProt O95633). Briefly: compounds binding follistatin-related protein 3 – biochemical, small-molecule microarray, 635 nm fluorescence, primary screen (AID 1105).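 Further: score merges emission near 667 nm and signal to noise per printed spot across three slides.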 Conditions: FSTL3 binding, higher = more signal.
Assay [19] has as its target Dickkopf-related protein 1 (Homo sapiens) (UniProt O94907). Nature of the assay: small molecules binding DKK1 protein – biochemical, small-molecule microarray, 635 nm fluorescence scan, primary screen (AID 1106).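 Further: score merges emission near 667 nm with signal to noise over three replicate slides.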 Conditions: higher = more signal.
For assay [20], the system named is Inhibin beta A chain (activin A). Briefly: small molecules binding activin A – biochemical, small-molecule microarray, 635 nm fluorescence scan, primary screen (AID 1107).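 Further: mouse activin A protein probed at 4.33 µg/mL on printed slides; score merges bound-protein fluorescence near 667 nm with spot signal-to-noise.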 The conditions noted are these: INHBA, higher = more signal.

Active and inactive are the calls of the source.

Sequence of Fibroblast growth factor 10 (Homo sapiens) (O15520 whole entry, looked up): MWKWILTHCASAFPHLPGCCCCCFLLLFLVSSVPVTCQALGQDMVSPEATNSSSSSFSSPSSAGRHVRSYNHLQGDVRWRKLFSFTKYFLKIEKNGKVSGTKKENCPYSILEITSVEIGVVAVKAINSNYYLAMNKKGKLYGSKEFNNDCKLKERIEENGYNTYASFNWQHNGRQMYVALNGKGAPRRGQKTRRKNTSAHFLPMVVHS
Sequence of Dickkopf-related protein 1 (Homo sapiens) (O94907 whole entry, looked up): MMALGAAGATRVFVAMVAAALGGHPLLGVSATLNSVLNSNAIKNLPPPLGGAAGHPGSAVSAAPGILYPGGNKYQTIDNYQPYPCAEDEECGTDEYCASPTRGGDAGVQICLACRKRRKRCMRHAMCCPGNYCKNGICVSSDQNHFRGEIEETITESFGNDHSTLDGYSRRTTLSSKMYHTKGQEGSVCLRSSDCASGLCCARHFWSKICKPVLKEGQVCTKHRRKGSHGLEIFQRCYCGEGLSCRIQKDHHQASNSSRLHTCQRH
Sequence of Follistatin-related protein 3 (Homo sapiens) (O95633 whole entry, looked up): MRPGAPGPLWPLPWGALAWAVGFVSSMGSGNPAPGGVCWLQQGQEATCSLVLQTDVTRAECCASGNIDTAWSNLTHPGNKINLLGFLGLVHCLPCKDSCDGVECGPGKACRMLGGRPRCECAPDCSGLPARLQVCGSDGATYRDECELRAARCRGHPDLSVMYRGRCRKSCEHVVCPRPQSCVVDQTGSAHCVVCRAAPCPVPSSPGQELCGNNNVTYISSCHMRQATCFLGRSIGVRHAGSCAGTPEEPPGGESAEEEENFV

Take `COC(=O)[C@@H]1CC[C@H](C)[C@@H](c2ccc(C)cc2)N1C(=O)c1ccc(C=NOC[C@@H](O)[C@H]2O[C@@H]3OC(C)(C)O[C@@H]3[C@H]2O)cc1`: the composite z-score in [1] was 0.886; in assay [5] it was 1.23; in assay [7], -0.0916; in assay [8], 0.159; in assay [9] it was 1.14; in assay [10], 0.0453. Further, the composite z-score in assay [11] was 0.402; in assay [12], 0.0861; in [13], -0.357; in assay [15], 0.696; in assay [16], 0.479; in [17] it was 0.54. Further, the composite z-score in [18] was found to be 0.543; in assay [19], 0.595; in [20], 0.101. In addition, the z-score in assay [2] is -1.17 (inactive); in assay [3] it was 0.459 (inactive); in assay [4], -0.431 (inactive); in [6] it was 1.6 (inactive); in assay [14], 0.569 (inactive).
For `CSCC[C@@H]1NC(=O)CC=C[C@@H](C)COC(=O)[C@H](C)COC1=O`, the composite z-score in assay [1] was 1.53; in [5], -0.265; in [7], -0.295; in [8] it was 2.11; in [9], 0.883; in assay [10], 0.702. In addition, the composite z-score in assay [11] is 0.926; in assay [12], -0.641; in assay [13] it was -2.03; in [15], 1.49; in assay [16], 0.781; in assay [17], 1.67. Besides, the figures for the composite z-score in assay [18], in assay [19] and in assay [20] were 1.23, 2.31 and -2.83, respectively. For the same compound, the z-score in [2] is -2.12 (inactive); in [3], -1.99 (inactive); in [4], -0.894 (inactive); in assay [6] it was 0.453 (inactive); in assay [14], -0.841 (inactive).
`O=C1[C@H]2[C@H]3[C@H](O)[C@H](O)CC(=NO[C@@H]4O[C@H](CO)[C@@H](O)[C@H](O)[C@H]4O)[C@@H]3CC[C@H]2C(=O)N1C1CCCCC1`: the composite z-score is 0.112 in [1]; 0.301 in assay [5]; -0.174 in assay [7]; 0.662 in assay [8]; 0.749 in assay [9]; -0.111 in [10]. Further, the composite z-score in assay [11] was 0.203; in assay [12], -0.275; in assay [13], -0.458; in assay [15], 0.57; in assay [16], 0.607; in [17], 0.46. In addition, the values for the composite z-score in assay [18], in [19] and in assay [20] were 0.542, 0.353 and -0.224, respectively. For the same compound, the z-score in [2] is 0.0081 (inactive); in assay [3], -0.159 (inactive); in assay [4], -0.291 (inactive); in assay [6], -0.166 (inactive); in assay [14], -0.155 (inactive).
As for `CC(C)=NOC(C)CN1CCCCc2nc(C)c(C)cc21` (stereo not given), the composite z-score is 0.434 in assay [1]; 1.04 in [5]; -0.0441 in assay [7]; 0.634 in [8]; -0.0247 in assay [9]; -0.027 in assay [10]. Also, the composite z-score in assay [11] is 0.284; in assay [12], -0.261; in [13], -0.331; in assay [15], 0.151; in assay [16], 0.0285; in assay [17], 0.468. Also, the composite z-score in assay [18] came to 0.473; in [19] it was 0.619; in assay [20], 1.04. The z-score is -0.139 (inactive) in [2]; -0.104 (inactive) in [3]; -0.0334 (inactive) in assay [4]; 0.194 (inactive) in assay [6]; 0.19 (inactive) in [14].
As for `CC(C)(C)N1C(=O)[C@H]2[C@H]3[C@H](O)[C@H](O)CC(=NNC(=O)OCc4ccccc4)[C@H]3CC[C@H]2C1=O`, the composite z-score in assay [1] was 1.3; in assay [5], 1.39; in [7], -0.191; in [8] it was 0.683; in assay [9], 0.4; in assay [10], -0.0051. For the same compound, the composite z-score was -0.195 in assay [11]; 0.0773 in assay [12]; -0.525 in [13]; 0.72 in [15]; 0.792 in [16]; 0.208 in assay [17]. For the same compound, the composite z-score is 0.889 in [18], 0.608 in assay [19] and -1.06 in assay [20]. In addition, the z-score in assay [2] is 0.272 (inactive); in assay [3], -1.49 (inactive); in assay [4], -0.391 (inactive); in assay [6], 0.0955 (inactive); in assay [14] it was -0.422 (inactive).
